We go through ten compounds from PubChem BioAssay.

Structures are written as SMILES. Unmarked numbers belong to inactive results. How the calls were made is not given here.

This experiment has as its target Pantothenate synthetase (Mycobacterium tuberculosis (strain ATCC 25618 / H37Rv)) (UniProt P9WIL5). Description: Recombinant Mtb pantothenate synthetase (PanC) inhibitors, coupled enzyme, confirmatory (AID 375).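 Further: 0% = full reaction with vehicle and 100% = no enzyme background.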 To be noted: coupled enzyme assay; at 10 µM, active compounds read high.

In general, inhibition refers to how much of the control response was suppressed.

Sequence of Pantothenate synthetase (Mycobacterium tuberculosis (strain ATCC 25618 / H37Rv)) (P9WIL5 whole entry, looked up): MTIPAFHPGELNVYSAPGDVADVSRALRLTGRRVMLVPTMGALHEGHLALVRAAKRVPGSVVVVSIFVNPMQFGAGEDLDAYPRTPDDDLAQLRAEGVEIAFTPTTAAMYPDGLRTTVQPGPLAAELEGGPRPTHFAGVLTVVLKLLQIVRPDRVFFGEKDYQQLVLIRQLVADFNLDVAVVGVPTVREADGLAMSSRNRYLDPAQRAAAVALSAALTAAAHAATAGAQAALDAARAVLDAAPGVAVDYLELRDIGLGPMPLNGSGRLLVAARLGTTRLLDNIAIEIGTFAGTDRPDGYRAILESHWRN

In the case of `Cc1ccc(NC(=O)CSc2nnc(CCCCCNC(=O)OC(C)(C)C)o2)c(C)c1`, the inhibition was 6%.

Turning to `COc1cc(C)c(Br)cc1S(=O)(=O)N1CCOCC1`, the inhibition is 2%.

With `CCN(CC)S(=O)(=O)c1ccc2c(c1)nc(SCC(=O)NC1CC1)n2-c1ccccc1OC`, the inhibition is 0%.

Turning to `Cc1ccc(N2CCN(c3ccc(C)cc3)C(CC(=O)O)C2=O)cc1` (stereo not given), the inhibition was 7%.

Regarding `CCOC(=O)N1CCN(S(=O)(=O)c2ccc(F)c(C(=O)Nc3cc(C)cc(C)c3)c2)CC1`, the inhibition was 7%.

Consider `CCCC1Cc2c(sc3ncnc(N)c23)CO1` (stereo not given), for which the inhibition was 0%.

For the compound `CCn1cc(C(=O)NCc2ccccc2OC)c(=O)c2cc(S(=O)(=O)N(C)C)ccc21`, the inhibition is 0%.

With `Cc1c(N=C2SCC(=O)N2c2c(C)n(C)n(-c3ccccc3)c2=O)c(=O)n(-c2ccccc2)n1C`, the inhibition was 3%.

For the compound `CCc1nc(NCCCN2CCOCC2)c2oc3ccccc3c2n1`, the inhibition was 2%.

`CCn1c(SCC(=O)Nc2cc(NC(C)=O)ccc2OC)nnc1-c1ccccn1`: the inhibition was 2%.
